High-throughput results as filed in PubChem BioAssay.
Sampled rows, rich in hits. Any-hit rate of the full collection: about 1.3%.
MazF activator: activators of E. coli MazEF toxin-antitoxin RNase; P0AE70; FAM/BHQ RNA-DNA oligo cleavage fluorescence, 5 h; activation, % at 20 µM; actives 0.32% (n = 350,000); AID 504720; in the data active = activation above about 50%
Target sequence (P0AE70 whole entry, looked up): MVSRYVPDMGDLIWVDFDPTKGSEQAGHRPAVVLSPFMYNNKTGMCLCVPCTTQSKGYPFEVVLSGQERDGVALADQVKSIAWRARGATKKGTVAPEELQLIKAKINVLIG
Mtb bLac sens: beta-lactam sensitization of Mtb H37Rv; actives 0.27% (n = 330,000); M. tuberculosis H37Rv growth with meropenem, percent inhibition; inhibition, % at 25 µM; call rule not given here;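 also: growth measured after seven days incubation then overnight dye step; 0% = bacteria only wells and 100% = bacteria with antibiotic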
CCHF vOTU inh-1: CCHFV vOTU protease inhibition; Pep-AMC fluorescence; inhibition, % at 11.5 µM; actives 0.55% (n = 370,000); AID 651958; also: 0% = vehicle wells with enzyme and 100% = no enzyme wells
SARS 3CLpro inh-1: SARS-CoV 3CLpro protease inhibition | P0C6X7 | recombinant SARS-CoV 3CLpro, quenched FRET peptide cleavage | inhibition, % at 6 µM | actives 0.14% (n = 290,000); in the data active = inhibition above about 12%
RN4220 kill: S. aureus RN4220 growth inhibition. OD600, 16 h. inhibition, % (no concentration beside the values). actives 0.33% (n = 330,000); in the data active = inhibition above about 85%;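 also: plate controls were untreated cells for no effect and reference antibiotic for full effect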
Sa ugtP lethal: growth inhibition of S. aureus ugtP deletion strain; actives 0.54% (n = 330,000); S. aureus RN4220 ugtP deletion, OD600 growth, 16 h; growth inhibition, % (no concentration beside the values); AID 1259309; in the data active = growth inhibition above about 68%;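 also: plate controls were untreated wells for no effect and antibiotic for full effect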
SARS 3CLpro inh-2: SARS 3CLpro inhibition, confirmation assay. shares compounds with SARS 3CLpro inh-1. QFRET protease activity assay. inhibition, % at 6 µM. actives 36% (n = 380). AID 1879; in the data active = inhibition above about 13%
CCHF vOTU inh-2: CCHFV vOTU protease inhibition, confirmation; shares compounds with CCHF vOTU inh-1; Recombinant CCHFV vOTU, Pep-AMC fluorescence; inhibition, % at 11.5 µM; actives 17% (n = 1,900); AID 686976
An asterisk follows results filed as active; . = no result shown. Rule as the data show it, unless noted: active = inhibition above about 30%; inactive = the rest.

SMILES | MazF activator | Mtb bLac sens | CCHF vOTU inh-1 | SARS 3CLpro inh-1 | RN4220 kill | Sa ugtP lethal | SARS 3CLpro inh-2 | others
Cc1ccc(S(=O)(=O)N2CCN(S(=O)(=O)c3ccc4c(c3)OCCO4)CC2)cc1 | -15.5 | 5.2 | -7.1 | 12.3* | 3.5 | 0.3 | -3.2
O=C(NN=C1CCS(=O)(=O)c2ccc(F)cc21)c1ccc([N+](=O)[O-])cc1 | . | . | . | . | 1.8 | -3.2 | .
Cc1cc(C)n(C(=O)c2ccc(C)c(Br)c2)n1 | -2.7 | 4.9 | -15.1 | 13.9* | 0.3 | 1.0 | 13.4*
Nc1ccc2nc(-c3ccccc3)[nH]c2c1 | 7.9 | -6.9 | -318.9 | -0.9 | 1.6 | -0.7 | .
O=[N+]([O-])c1ccc(N2CCCC2)c2ccncc12 | 1.9 | -3.2 | 18.4 | -1.0 | 4.0 | 9.9 | .
CCN(CC)C1=CC2=CC(=C(C#N)C#N)CCC2CC1 (configuration not stated) | . | -1.5 | 1.8 | -44.7 | 4.7 | -1.7 | .
O=C(O)CCC(=NNC(=O)CNC(=O)c1ccc(F)cc1)c1ccccc1 | . | . | . | . | 0.7 | 2.8 | .
Cc1cc(C)c(S(=O)(=O)/N=C2\C=C(Nc3ccc(C(=O)O)cc3)C(=O)c3ccccc32)c(C)c1 | 4.5 | 9.6 | 124.7* | 12.6* | . | . | 6.6 | CCHF vOTU inh-2=111.1*
Cc1cc(C(=O)COC(=O)c2ccco2)c(C)n1Cc1ccco1 | -40.4 | 2.6 | -18.0 | 5.0 | 5.0 | 0.3 | .
CC(=NN(Cc1ccccc1)c1ccccc1)c1cccnc1 | . | . | . | . | 2.6 | 2.0 | .
CCOc1ccc(C=NNC(=O)C2(O)c3ccccc3-c3ccccc32)cc1 | . | . | . | . | 5.3 | 14.5 | .
Cc1ccc(C(=O)NC(=S)Nc2ccc(Oc3ccc(Cl)cc3)cc2)cc1 | -0.2 | 28.1 | -13.8 | 5.2 | 3.8 | 65.9 | .
O=C(/C=C/c1cccs1)Nc1scc(-c2ccccc2)c1C(=O)O | -11.6 | . | 11.6 | 23.4* | 1.4 | 3.6 | 60.6*
COc1cc(OC)c(C2SCCS2)c(OC)c1 | 1.2 | -10.3 | 11.7 | 0.7 | -0.9 | -2.0 | .
COCCOC(=O)/C(C#N)=C/c1cn(Cc2ccccc2)nc1-c1cccnc1 | -1.9 | -1.1 | -1.1 | 15.8* | 5.5 | -0.5 | 1.8
Cc1ccc(CN2C(=O)CSc3ccc(C(=O)NCCN4CCOCC4)cc32)cc1 | -0.5 | -2.6 | . | 18.6* | 4.5 | -7.2 | 8.4
COc1ccccc1C1=CC(=O)CC(c2ccc(F)cc2)C1 (configuration not stated) | . | . | . | . | -0.2 | 5.5 | .
O=Cc1sc(Nc2ccccc2)nc1Cl | -4.7 | 20.3 | 12.1 | 4.8 | 3.5 | -3.7 | .
CC1CCC2C(=O)N(c3cc(Cl)ccc3OC(=O)c3ccco3)C(=O)C2C1 (configuration not stated) | -1.2 | . | 5.0 | 45.9* | 2.8 | 5.3 | 60.2*
CCCc1cc(C(=O)NN=Cc2ccc(CC)s2)c2ccccc2n1 | . | . | . | . | 6.0 | 1.0 | .
CC(C)NC(=O)N(C)CC1Oc2c(NC(=O)C3CC3)cccc2C(=O)N(C(C)CO)CC1C (configuration not stated) | . | . | . | . | 8.1 | 15.1 | .
O=C(N/N=C/c1ccncc1)c1cccc(S(=O)(=O)Nc2ccc(Cl)cc2)c1 | 7.5 | 6.4 | 6.8 | 62.0* | . | . | -0.8
O=C(NN1C(=O)/C(=C/c2ccc(O)cc2)SC1=S)c1ccccc1O | -514.0 | -1.0 | 8.0 | 13.3* | 6.6 | -11.4 | -2.1
CN(CCc1ccccc1)C(=O)c1cc(COc2cccc(C(F)(F)F)c2)on1 | -1.6 | . | 30.0* | 13.1* | 5.4 | -18.2 | 6.6 | CCHF vOTU inh-2=13.4
O=C(O)c1ccc2ncsc2c1 | 2.5 | 3.1 | -8.5 | 16.5* | -0.3 | -3.3 | 37.7*
SMILES | MazF activator | Mtb bLac sens | CCHF vOTU inh-1 | SARS 3CLpro inh-1 | RN4220 kill | Sa ugtP lethal | SARS 3CLpro inh-2 | others
CN(C)S(=O)(=O)c1cccc(NC(=S)N/N=C/c2cc(Br)ccc2O)c1 | -27.1 | 25.4 | 12.6 | 15.3* | . | . | 4.6
CCCCCn1c(CN2CCN(Cc3ccccc3)CC2)nc2c1c(=O)[nH]c(=O)n2C | 3.7 | -1.3 | -1.8 | 12.6* | 2.5 | 0.7 | 2.0
COC(=O)CN1C(=O)C2C(C=Cc3ccccc3)N3C(=O)CN(Cc4ccccc4)C(=O)[C@@]3(C)C2C1=O (some centres not stated) | . | . | . | . | 8.3 | 10.1 | .
N#Cc1c(NC(=S)NC(=O)c2ccccc2)sc2c1CCC2 | 17.1 | 2.4 | 2.3 | 21.2* | . | . | -2.6
O=c1[nH]c2c(s1)C(c1ccco1)C1C3CCC(C3)C1S2 (configuration not stated) | -7.5 | -14.8 | 32.5* | -1.5 | 2.5 | 5.5 | . | CCHF vOTU inh-2=-10.4
COC(=O)C1=C(c2ccc(OC(F)(F)F)cc2)CC2CCC1N2C(=O)NC(C)C (configuration not stated) | . | . | . | . | -6.4 | -12.9 | .
Cc1ccc2[nH]c3c(c2c1)CCc1cn[nH]c1-3 | 4.0 | 10.8 | 38.2* | 8.0 | -2.3 | -39.3 | . | CCHF vOTU inh-2=-22.8
Cc1c(C(=O)NN=Cc2cccnc2)sc(N)c1C#N | . | . | . | . | 2.0 | -3.2 | .
O=C(O)c1ccc(CN(Cc2ccccc2)S(=O)(=O)c2ccc(Cl)cc2)cc1 | 2.8 | 4.2 | 2.5 | 12.7* | 5.8 | 8.9 | 3.9
CCc1ccc(NC(=O)CSc2nc3ccsc3c(=O)n2CCC(=O)O)cc1 | -5.7 | -3.1 | 12.8 | 5.8 | 1.2 | 1.3 | .
N#CCCn1cc(C=NNC(=O)c2ccncc2)c(-c2ccccc2)n1 | . | . | . | . | 1.5 | 5.1 | .
CC(C)C[C@H](NC(=O)c1[nH]cnc1C(=O)N[C@@H](Cc1ccccc1)C(=O)OCc1ccccc1)C(=O)OC(C)(C)C | 1.3 | -2.2 | 29.9* | 13.3* | . | . | 6.5 | CCHF vOTU inh-2=17.9
C(=NNc1nc2ccccc2[nH]1)C1CCCCC1 | . | . | . | . | 1.5 | 3.8 | .
Cc1ccc(C(=O)Nc2cccc(-c3cnc4ccccc4n3)c2)cc1 | 5.3 | 3.5 | -9.9 | -1.4 | 2.1 | 2.7 | .
CC(C)c1ccc(NC(=O)CSc2nc3ccsc3c(=O)n2Cc2ccc(C(=O)O)cc2)cc1 | -2.3 | 10.8 | 3.0 | 13.3* | 2.1 | 12.4 | 5.2
COc1ccccc1CNC(=O)CC(C)=NNC(=O)Cc1ccc(OC)c(OC)c1 | . | . | . | . | 7.1 | 6.2 | .
COc1ccccc1NC(CC(=O)c1ccccc1)C(=O)OCC(=O)c1ccc(C)c(C)c1 (configuration not stated) | -5.8 | 98.7 | 19.0 | -0.8 | 5.0 | 26.3 | .
Cc1noc(NS(=O)(=O)c2ccc(NC(=O)c3oc4ccc(Cl)cc4c3C)cc2)c1C | 4.6 | -11.8 | 34.9* | 12.3* | 12.0 | -2.0 | 6.7 | CCHF vOTU inh-2=20.1
O=C(NCC(=O)N1CCN(Cc2ccccc2)CC1)c1ccc(Br)cc1 | 2.5 | -7.5 | -6.5 | 12.3* | -2.2 | -0.6 | 1.5
O=C(NCc1ccc(F)cc1)c1ccc(S(=O)(=O)Nc2cccc(C(F)(F)F)c2)cc1 | -0.6 | 5.3 | 30.0* | 17.6* | -4.6 | -28.6 | 11.0 | CCHF vOTU inh-2=-11.5
COc1ccc(C=NNC(=O)CNS(=O)(=O)c2ccc(C)cc2)cc1 | . | . | . | . | 4.2 | 13.4 | .
O=C(O)c1cccc(NC(=S)NC(=O)C(c2ccccc2)c2ccccc2)c1 | -20.0 | -0.5 | 14.1 | 13.8* | 5.2 | 10.0 | 8.4
